Results taken from PubChem BioAssay (NCATS).
Several values for one entry are separate records, joined by “and”; a condition that tells them apart may be missing. Identical values can stand only once. Results filed as inconclusive are left out. Activity calls are given as the source filed them. Calls come from the whole dose curve; as a rule, active = well fitted inhibition curve with a large enough effect; inconclusive = small, poorly fitted or top-dose-only effect; inactive = flat fitted curve, though single readings scatter.

Tests used:
[1] = tested on: Dd2; assay: qHTS profiling for inhibitors of Plasmodium falciparum proliferation (AID 504749); conditions: P. falciparum in erythrocytes, SYBR Green DNA, 72 h; series mostly up to 28.7 µM
Procedure, shortened: (§1)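 Each compound contacts P. falciparum-infected red blood cells for 72 h at 37 C; lysis buffer (Tris, EDTA, saponin, Triton X, SYBR Green I) is added and fluorescence measured next morning; values normalized to controls.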

[2] = tested on: ECU; assay: as above; conditions: P. falciparum in erythrocytes, SYBR Green DNA, 72 h; series mostly up to 28.7 µM
Procedure, shortened: as §1

[3] = tested on: FAB9; assay: as above; conditions: P. falciparum in erythrocytes, SYBR Green DNA, 72 h; series mostly up to 28.7 µM
Procedure, shortened: as §1

[4] = tested on: GB4; assay: as above; conditions: P. falciparum in erythrocytes, SYBR Green DNA, 72 h; series mostly up to 28.7 µM
Procedure, shortened: as §1

[5] = tested on: HB3; assay: as above; conditions: P. falciparum in erythrocytes, SYBR Green DNA, 72 h; series mostly up to 28.7 µM
Procedure, shortened: as §1

[6] = tested on: ICS; assay: as above; conditions: P. falciparum in erythrocytes, SYBR Green DNA, 72 h; series mostly up to 28.7 µM
Procedure, shortened: as §1

[7] = tested on: JCK; assay: as above; conditions: P. falciparum in erythrocytes, SYBR Green DNA, 72 h; series mostly up to 28.7 µM
Procedure, shortened: as §1

[8] = tested on: N140; assay: as above; conditions: P. falciparum in erythrocytes, SYBR Green DNA, 72 h; series mostly up to 28.7 µM
Procedure, shortened: as §1

[9] = tested on: P93_24; assay: as above; conditions: P. falciparum in erythrocytes, SYBR Green DNA, 72 h; series mostly up to 28.7 µM
Procedure, shortened: as §1

[10] = tested on: P94_40; assay: as above; conditions: P. falciparum in erythrocytes, SYBR Green DNA, 72 h; series mostly up to 28.7 µM
Procedure, shortened: as §1

[11] = tested on: PAD; assay: as above; conditions: P. falciparum in erythrocytes, SYBR Green DNA, 72 h; series mostly up to 28.7 µM
Procedure, shortened: as §1

[12] = tested on: PC15; assay: as above; conditions: P. falciparum in erythrocytes, SYBR Green DNA, 72 h; series mostly up to 28.7 µM
Procedure, shortened: as §1

[13] = tested on: PC26; assay: as above; conditions: P. falciparum in erythrocytes, SYBR Green DNA, 72 h; series mostly up to 28.7 µM
Procedure, shortened: as §1

[14] = tested on: PC49; assay: as above; conditions: P. falciparum in erythrocytes, SYBR Green DNA, 72 h; series mostly up to 28.7 µM
Procedure, shortened: as §1

[15] = tested on: SC27B; assay: as above; conditions: P. falciparum in erythrocytes, SYBR Green DNA, 72 h; series mostly up to 28.7 µM
Procedure, shortened: as §1

[16] = tested on: TAB109; assay: as above; conditions: P. falciparum in erythrocytes, SYBR Green DNA, 72 h; series mostly up to 28.7 µM
Procedure, shortened: as §1

[17] = tested on: TAB113; assay: as above; conditions: P. falciparum in erythrocytes, SYBR Green DNA, 72 h; series mostly up to 28.7 µM
Procedure, shortened: as §1

[18] = tested on: TAB165; assay: as above; conditions: P. falciparum in erythrocytes, SYBR Green DNA, 72 h; series mostly up to 28.7 µM
Procedure, shortened: as §1

[19] = tested on: W2; assay: as above; conditions: P. falciparum in erythrocytes, SYBR Green DNA, 72 h; series mostly up to 28.7 µM
Procedure, shortened: as §1

[20] = tested on: CRL-7250; assay: Cytotoxic Profiling of Annotated Libraries Using Quantitative High-Throughput Screening (AID 1296008); conditions: Five cell lines viability, CellTiter-Glo ATP luminescence, 48-72 h; max response: active compounds read low; for max response: % is set by controls: 0 for no effect and ±100 for the full control effect
Procedure, shortened: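 Cells exposed to compounds for 48 or 72 hr at 37 degrees Celsius. Viability read as ATP-coupled luminescence with CellTiter-Glo after 10 min at room temperature.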
Note: nearly all actives have a fitted effect of over 60% in size.
Potency is the fitted concentration of half-maximal effect.

CC[C@H]1CN2CCc3cc(OC)c(OC)cc3[C@H]2C[C@@H]1C[C@@H]1NCCc2cc(OC)c(OC)cc21
active: Potency [1] 178 nM | Potency [2] 316 nM | Potency [3] 141 nM | Potency [4] 269 nM | Potency [5] 316 nM | Potency [6] 178 nM | Potency [7] 141 nM | Potency [8] 316 nM | Potency [9] 282 nM | Potency [10] 251 nM | Potency [11] 355 nM | Potency [12] 282 nM | Potency [13] 601 nM | Potency [14] 141 nM | Potency [15] 398 nM | Potency [16] 251 nM | Potency [17] 316 nM | Potency [18] 316 nM | Potency [19] 151 nM

CN(C1CCc2c(c3ccccc3n2CC(=O)O)C1)S(=O)(=O)c1ccc(F)cc1 (stereo unspecified)
inactive: max response [20] 3.48% and -10.1% | outcome [20]

O=C(O)CCCc1c[nH]c2ccccc12
inactive: max response [20] -4.82% | outcome [20]

C[C@H]1C[C@@H]2[C@@H]([C@@H](O)C[C@@]3(C)[C@H]2CC[C@]3(O)C(=O)CO)[C@@]2(C)C=CC(=O)C=C12
inactive: Potency [1] | Potency [2] | Potency [3] | Potency [4] | Potency [5] | Potency [6] | Potency [7] | Potency [8] | Potency [9] | Potency [10] | Potency [11] | Potency [12] | Potency [14] | Potency [15] | Potency [16] | Potency [17] | Potency [18] | max response [20] -0.811%

Nc1ccc(S(=O)(=O)Nc2ncccn2)cc1
inactive: Potency [1] | Potency [2] | Potency [3] | Potency [4] | Potency [5] | Potency [6] | Potency [7] | Potency [8] | Potency [9] | Potency [10] | Potency [11] | Potency [12] | Potency [13] | Potency [14] | Potency [15] | Potency [16] | Potency [17] | Potency [18] | Potency [19]

CCC1=C[C@@H]2CN(C1)Cc1c([nH]c3ccccc13)[C@@](C(=O)OC)(c1cc3c(cc1OC)N(C)[C@@H]1[C@@](O)(C(=O)OC)[C@H](OC(C)=O)[C@]4(CC)C=CCN5CC[C@]31[C@@H]54)C2
active: Potency [1] 891 nM | Potency [2] 3980 nM | Potency [4] 2130 nM | Potency [5] 7940 nM | Potency [6] 3160 nM | Potency [7] 14100 nM | Potency [8] 1410 nM | Potency [9] 2240 nM | Potency [10] 1580 nM | Potency [11] 2240 nM | Potency [12] 7080 nM | Potency [13] 3380 nM | Potency [15] 2240 nM | Potency [16] 2240 nM | Potency [17] 1580 nM | Potency [18] 2510 nM | Potency [19] 190 nM | Potency [20] 46.9 nM

O=c1[nH]c(=O)n(C2CCCO2)cc1F (stereo unspecified)
inactive: Potency [1] | Potency [2] | Potency [3] | Potency [4] | Potency [5] | Potency [6] | Potency [7] | Potency [8] | Potency [9] | Potency [10] | Potency [11] | Potency [12] | Potency [13] | Potency [14] | Potency [15] | Potency [16] | Potency [17] | Potency [18] | Potency [19] | outcome [20]

O=C(c1cncc(Br)c1)N1CCC(N2CCCC2)CC1
inactive: max response [20] -7.35% | outcome [20]

COC(=O)C[C@](O)(CCCC(C)(C)O)C(=O)O[C@@H]1C(OC)=C[C@]23CCCN2CCc2cc4c(cc2[C@H]13)OCO4
active: Potency [1] 12.6 nM | Potency [2] 17.8 nM | Potency [3] 56.2 nM | Potency [4] 30.1 nM | Potency [5] 28.2 nM | Potency [6] 15.8 nM | Potency [7] 6.3 nM | Potency [8] 20 nM | Potency [9] 28.2 nM | Potency [10] 15.8 nM | Potency [11] 15.8 nM | Potency [12] 31.6 nM | Potency [13] 19 nM | Potency [14] 0.6 nM | Potency [15] 28.2 nM | Potency [16] 25.1 nM | Potency [17] 15.8 nM | Potency [18] 100 nM | Potency [19] 30.1 nM
inactive: max response [20] 3.78%

COc1cccc(Nc2c(C(N)=O)cnc3c(C)cc(S(=O)(=O)c4cccc(C(=O)N(C)C)c4)cc23)c1
inactive: max response [20] -20.3% | outcome [20]

CC(C)(C)NC(=O)[C@H]1CN(Cc2cccnc2)CCN1C[C@@H](O)C[C@@H](Cc1ccccc1)C(=O)N[C@H]1c2ccccc2C[C@H]1O
inactive: Potency [7] | Potency [14]
active: Potency [2] 11200 nM | Potency [4] 5360 nM | Potency [9] 14100 nM | Potency [10] 11200 nM | Potency [13] 8490 nM | Potency [17] 11200 nM | Potency [19] 6010 nM
